The values that follow come from PubChem BioAssay (NCI).

Compounds without any hit were thinned out: in the full panel of roughly 79,000, 15% have a hit. Calls of active or inactive are those of the source. No stated cut-off is given here; in the data, active means growth inhibition above about 70%; inactive means the rest.

One experiment in a line: NCI Yeast Anticancer Drug Screen. Data for the sgs1 mgt1 strain (AID 161).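 Further: 0% = growth of cultures given vehicle only.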 Conditions: S. cerevisiae sgs1 mgt1 strain, at 50.0 µM, stronger effect = higher value. Put shortly: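 Percent growth inhibition was derived by comparing compound-exposed mutant yeast with vehicle-exposed cultures. The strain carries alterations in DNA damage repair.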
As to `CCCCN(CCC(=O)O)c1ccc(/C=C\c2ccnc3ccccc23)cc1`, the growth inhibition was 95.6% (active).
Still for that read-out and setting: in the case of `CC1CC(N)=NC1C(=O)NCCC#N` (stereo not drawn) it was 64.1% (inactive); in that of `O=C(CC1(O)CCCCC1)OC1CCCC1`, 5.85% (inactive).
Still for that read-out and setting: with `CN(C)c1nc(-c2ccccc2)cc(-c2ccc(O)cc2)n1` the figure was 45.9% (inactive).
Same read-out and setting: in the case of `Oc1cc(C(c2ccccc2)c2ccccc2)c2ccccc2c1O` it was 98.5% (active).
With `C(=P(c1ccccc1)(c1ccccc1)c1ccccc1)[P+](c1ccccc1)(c1ccccc1)c1ccccc1`, the growth inhibition is 99.3% (active).
Same read-out and setting: with `COC(=O)c1ccc(CCc2cc(O)ccc2O)cc1` the figure was 98% (active).
For the compound `CCCCCCCCCCN`, the growth inhibition was 71% (active).
As for `CC[N-]c1nncs1.CC[N-]c1nncs1.CC[N-]c1nncs1.CC[N-]c1nncs1.[Cl][Rh][Cl]`, the growth inhibition is 98.5% (active).
`CC(C)C1=CC23CCC4C(C)(C(=O)O)CCCC4(C)C2CC1CC3C#N` (stereo not drawn): the growth inhibition was 98.5% (active).
The same measure, in the same setting: with `COc1ccc(/C(Cl)=C(\C=O)c2ccc(Cl)cc2)cc1` the figure was 27.8% (inactive); with `CCOC(=O)Cc1csc(/N=C\c2c(O)c3ccccc3oc2=O)n1`, -10.9% (inactive).
Take `Cc1cccc(/C=N/NC(=S)Nc2ccccc2)n1`: the growth inhibition is 91.2% (active).
Same read-out and setting: in the case of `Nc1nn2c(C(Br)Br)cc(C(Br)Br)nc2c1[N+](=O)[O-]` it was 99.5% (active); in that of `c1ccc2nc3ccccc3nc2c1`, 28.4% (inactive).
Turning to `O=c1ccc2nc3ccccc3ccc-2c1`, the growth inhibition is 18.3% (inactive).
Still for that read-out and setting: in the case of `C=CCOCC(C)OC(=O)C(C)C` (stereo not drawn) it was 18.3% (inactive); in that of `CCCCCCOC(=O)CCC(=O)OCCCCCC`, 23.5% (inactive); in that of `CC(=O)C(C(C)=O)C1C=CC=CC=C1`, 91.8% (active).
Same read-out and setting: in the case of `CCCOC(=O)CCCC(=O)N(CC)CC` it was -25.1% (inactive).
The same measure, in the same setting: in the case of `CCOC(=O)C(=O)CC1=Nc2ccccc2SC(c2cccc(C)c2)C1` (stereo not drawn) it was 99.2% (active); in that of `COc1cc2c(c(-c3cn(C)c4ccccc34)c1OC)OCO2`, 86% (active).
As to `COC(=O)c1c(C)cccc1C1CN=NC12Cc1ccc(C)c(C)c1C2=O` (stereo not drawn), the growth inhibition is 68.5% (inactive).
Consider `CCCCCCCCCCC(=O)CC(=O)c1c(O)cccc1O`, for which the growth inhibition was 2.4% (inactive).
Turning to `CCCCCCNC(=S)N/N=C(\C)c1ccccn1`, the growth inhibition was 90% (active).
On the same count and under the same terms, with `Oc1ccc(N=Nc2ccc(Cl)cc2)cc1O` the figure was 98.5% (active); with `CCO/C=C1\N=C(C(O)(c2ccc(Cl)cc2)c2ccc(Cl)cc2)OC1=O`, 18.8% (inactive).
For `Clc1ccc(CN2COc3c(ccc4cccnc34)C2)cc1`, the growth inhibition is 99.4% (active).
Still for that read-out and setting: in the case of `Cc1nc(C(N)=S)sc1/C(CC(=O)C(=O)Nc1cccc2ccc(O)cc12)=N\NC(=O)c1ccncc1` it was -4.85% (inactive); in that of `Nc1ncc(C(=O)c2ccccc2)cc1[N+](=O)[O-]`, -5.95% (inactive); in that of `O=C1C2C3C=CC(C3)C2C(=O)C2C3C=CC(C3)C12` (stereo not drawn), 99% (active).
On the same count and under the same terms, in the case of `CCCCOC(=O)c1cnc[nH]c1=O` it was 8.15% (inactive); in that of `N#CC(c1ccc(Cl)cc1)c1ccc([N+](=O)[O-])cc1` (stereo not drawn), 60.9% (inactive).
Still for that read-out and setting: with `CN(C)C(N)=NC#N` the figure was 51.2% (inactive).
With `CCCCc1c(O)c(N=NC(=O)C[n+]2ccccc2)c2ccccc2c1O`, the growth inhibition was 17.8% (inactive).
For the compound `CCOC(=O)C(=O)Nc1nc2c(s1)C(=O)c1ccccc1C2=O`, the growth inhibition was 96.9% (active).
For `COc1ccc(C(=O)Nc2ccccc2[N+](=O)[O-])cc1`, the growth inhibition was 10.4% (inactive).
Same read-out and setting: with `COc1ccccc1NC(=O)/C(=C/n1c(=S)sc2ccccc21)C(C)=O` the figure was 63.6% (inactive).
In the case of `Cc1ccc(C)c(C(=O)/C=C/C(=O)O)c1`, the growth inhibition was 61.5% (inactive).

A short description of the next experiment: NCI Yeast Anticancer Drug Screen. Data for the cln2 rad14 strain (AID 165).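 Further: 0% = growth equal to vehicle treated cultures.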 Conditions: S. cerevisiae cln2 rad14 strain, at 5.0 µM (retest, dose inferred, filed as 0.5), stronger effect = higher value. Put shortly:
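Yeast strain cln2 rad14, bearing defects in cell cycle control and DNA repair, serves as the test system; values reflect growth inhibition compared with vehicle.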
Regarding `CCCCN(CCC(=O)O)c1ccc(/C=C\c2ccnc3ccccc23)cc1`, the growth inhibition was 15% (inactive).
On to `CC1CC(N)=NC1C(=O)NCCC#N` (stereo not drawn), for which the growth inhibition is 14% (inactive).
On to `O=C(CC1(O)CCCCC1)OC1CCCC1`, for which the growth inhibition was -14% (inactive).
In the case of `CN(C)c1nc(-c2ccccc2)cc(-c2ccc(O)cc2)n1`, the growth inhibition is 22% (inactive).
On to `Oc1cc(C(c2ccccc2)c2ccccc2)c2ccccc2c1O`, for which the growth inhibition is 13% (inactive).
Still for that read-out and setting: in the case of `C(=P(c1ccccc1)(c1ccccc1)c1ccccc1)[P+](c1ccccc1)(c1ccccc1)c1ccccc1` it was 98% (active); in that of `COC(=O)c1ccc(CCc2cc(O)ccc2O)cc1`, 27% (inactive).
The same measure, in the same setting: in the case of `CCCCCCCCCCN` it was 6% (inactive); in that of `CC[N-]c1nncs1.CC[N-]c1nncs1.CC[N-]c1nncs1.CC[N-]c1nncs1.[Cl][Rh][Cl]`, 0% (inactive); in that of `CC(C)C1=CC23CCC4C(C)(C(=O)O)CCCC4(C)C2CC1CC3C#N` (stereo not drawn), 3% (inactive).
On the same count and under the same terms, in the case of `COc1ccc(/C(Cl)=C(\C=O)c2ccc(Cl)cc2)cc1` it was 12% (inactive); in that of `CCOC(=O)Cc1csc(/N=C\c2c(O)c3ccccc3oc2=O)n1`, 26% (inactive).
In the case of `Cc1cccc(/C=N/NC(=S)Nc2ccccc2)n1`, the growth inhibition was -37% (inactive).
On to `Nc1nn2c(C(Br)Br)cc(C(Br)Br)nc2c1[N+](=O)[O-]`, for which the growth inhibition is 99% (active).
Take `c1ccc2nc3ccccc3nc2c1`: the growth inhibition is 2% (inactive).
As for `O=c1ccc2nc3ccccc3ccc-2c1`, the growth inhibition was -46% (inactive).
In the case of `C=CCOCC(C)OC(=O)C(C)C` (stereo not drawn), the growth inhibition was -60% (inactive).
On the same count and under the same terms, in the case of `CCCCCCOC(=O)CCC(=O)OCCCCCC` it was 32% (inactive); in that of `CC(=O)C(C(C)=O)C1C=CC=CC=C1`, -59% (inactive); in that of `CCCOC(=O)CCCC(=O)N(CC)CC`, -5% (inactive).
For the compound `CCOC(=O)C(=O)CC1=Nc2ccccc2SC(c2cccc(C)c2)C1` (stereo not drawn), the growth inhibition is -2% (inactive).
With `COc1cc2c(c(-c3cn(C)c4ccccc34)c1OC)OCO2`, the growth inhibition was -1% (inactive).
The same measure, in the same setting: in the case of `COC(=O)c1c(C)cccc1C1CN=NC12Cc1ccc(C)c(C)c1C2=O` (stereo not drawn) it was 1% (inactive).
Take `CCCCCCCCCCC(=O)CC(=O)c1c(O)cccc1O`: the growth inhibition was 0% (inactive).
Still for that read-out and setting: with `CCCCCCNC(=S)N/N=C(\C)c1ccccn1` the figure was 90% (active); with `Oc1ccc(N=Nc2ccc(Cl)cc2)cc1O`, -7% (inactive).
On to `CCO/C=C1\N=C(C(O)(c2ccc(Cl)cc2)c2ccc(Cl)cc2)OC1=O`, for which the growth inhibition was 1% (inactive).
The same measure, in the same setting: with `Clc1ccc(CN2COc3c(ccc4cccnc34)C2)cc1` the figure was 1% (inactive).
For the compound `Cc1nc(C(N)=S)sc1/C(CC(=O)C(=O)Nc1cccc2ccc(O)cc12)=N\NC(=O)c1ccncc1`, the growth inhibition was 14% (inactive).
The same measure, in the same setting: in the case of `Nc1ncc(C(=O)c2ccccc2)cc1[N+](=O)[O-]` it was -56% (inactive); in that of `O=C1C2C3C=CC(C3)C2C(=O)C2C3C=CC(C3)C12` (stereo not drawn), 23% (inactive).
The same measure, in the same setting: with `CCCCOC(=O)c1cnc[nH]c1=O` the figure was 4% (inactive); with `N#CC(c1ccc(Cl)cc1)c1ccc([N+](=O)[O-])cc1` (stereo not drawn), -4% (inactive).
Same read-out and setting: in the case of `CN(C)C(N)=NC#N` it was 20% (inactive); in that of `CCCCc1c(O)c(N=NC(=O)C[n+]2ccccc2)c2ccccc2c1O`, 2% (inactive).
`CCOC(=O)C(=O)Nc1nc2c(s1)C(=O)c1ccccc1C2=O`: the growth inhibition is -3% (inactive).
Still for that read-out and setting: with `COc1ccc(C(=O)Nc2ccccc2[N+](=O)[O-])cc1` the figure was -14% (inactive).
The same measure, in the same setting: in the case of `COc1ccccc1NC(=O)/C(=C/n1c(=S)sc2ccccc21)C(C)=O` it was 11% (inactive).
The same measure, in the same setting: with `Cc1ccc(C)c(C(=O)/C=C/C(=O)O)c1` the figure was 15% (inactive).
